The values below come from the supplement of paper PMC9694430.

Common to all, as to test: thermal shift delta Tm vs DMSO control; higher = stronger stabilization (binding)
What all share (details): 12.5 µM; protein concentration 2 µM

For assay [1], the system named is LOC_OS01G01410-cb001. The essentials: (§1)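 The melting temperature shift given here is a triplicate mean, measured against protein that received only DMSO. Melting temperatures came from Boltzmann fits of differential scanning fluorimetry data on E. coli-expressed, purified rice kinase domain constructs. Each 19.5 μl well contained 2 μM kinase, 100 mM potassium phosphate pH 7.5, 150 mM NaCl, 10% glycerol, 5 × SYPRO Orange and compound in DMSO. Plates were scanned from 25°C to 95°C at 0.05°C/s.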

Assay [2] has as its system LOC_OS01G02750-cb003. Summed up:
as §1

The test system of assay [3] is LOC_OS01G10900-cb004. Summed up:
as §1

Assay [4] has as its system LOC_OS01G13800-cb001. Summed up: as §1
The test system of assay [5] is LOC_OS01G14860-cb001. The essentials: as §1
The subject of assay [6] is LOC_OS01G21960-cb002. The essentials:
as §1

For assay [7], the system named is LOC_OS01G39600-cb002. The essentials: as §1
Assay [8] concerns LOC_OS01G48390-cb002. The essentials:
as §1

In assay [9] the test system is LOC_OS01G51400-cb002. Summed up: as §1
Assay [10] concerns T1, LOC_OS01G52050-cb004.
T1 sequence (whole entry): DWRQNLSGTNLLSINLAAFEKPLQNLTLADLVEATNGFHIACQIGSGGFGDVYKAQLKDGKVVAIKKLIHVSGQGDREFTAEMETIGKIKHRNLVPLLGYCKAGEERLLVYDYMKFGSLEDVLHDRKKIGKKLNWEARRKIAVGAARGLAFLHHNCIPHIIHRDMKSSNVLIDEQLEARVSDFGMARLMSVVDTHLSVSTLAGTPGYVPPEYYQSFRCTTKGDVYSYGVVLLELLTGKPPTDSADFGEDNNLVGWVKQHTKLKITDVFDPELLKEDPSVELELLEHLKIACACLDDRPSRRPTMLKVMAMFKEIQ
The essentials:
as §1

Assay [11] has as its system LOC_OS01G57100-cb003. Summed up: as §1
Assay [12] deals with LOC_OS01G60330-cb001. Summed up:
as §1

The test system of assay [13] is LOC_OS01G60700-cb002. Summed up: as §1
Assay [14] has as its system LOC_OS01G63280-cb003. The essentials: as §1
The test system of assay [15] is LOC_OS01G67340-cb003. Summed up: as §1
Assay [16] relates to LOC_OS01G70970-cb002. The essentials:
as §1

In assay [17] the test system is LOC_OS02G07810-cb001. The essentials:
as §1

Assay [18] relates to LOC_OS02G08530-cb003. Summed up: as §1
Assay [19] deals with LOC_OS02G14120-cb001. Summed up:
as §1

The test system of assay [20] is LOC_OS02G17970-cb001. Summed up: as §1

On to `Cc1cc(F)c(Nc2ncnc3cc(OCc4ccccc4)ccc23)cc1O`, for which the “thermal shift delta Tm” value worked out at 0.8 °C in assay [1]; 2.62 °C in [2]; 0.6 °C in assay [3]; 0.61 °C in assay [4]; 0.45 °C in assay [5]; 1.56 °C in assay [6]. For the same compound, the “thermal shift delta Tm” value in assay [7] stood at 1.09 °C; in assay [8], 1.2 °C; in assay [9], 0.81 °C; in assay [10] it was 0.77 °C; in assay [11], 1.8 °C; in assay [12], 0.94 °C. Further, the “thermal shift delta Tm” value in [13] was determined as 2.58 °C; in assay [14] it was 1.25 °C; in assay [15], 0.41 °C; in assay [16] it was 0.6 °C; in assay [17], 1.36 °C; in [18], 1.46 °C. Moreover, the results for the “thermal shift delta Tm” value in assay [19] and in [20] were 0.86 °C and 1.59 °C, respectively.
As for `COc1cc(Nc2ncc3c(n2)-c2ccc(Cl)cc2C(c2c(F)cccc2OC)=NC3)ccc1C(=O)O` [Alisertib (MLN8237)], the “thermal shift delta Tm” value in assay [1] is 0.87 °C; in assay [2] it was 0.27 °C; in assay [3] it was -0.01 °C; in [4], -0.04 °C; in assay [5] it was 0.35 °C; in [6], -0.3 °C. Further, the “thermal shift delta Tm” value is 3.62 °C in assay [7]; -0.18 °C in assay [8]; -0.33 °C in assay [9]; 0.48 °C in assay [10]; 0.2 °C in [11]; 0.56 °C in assay [12]. Besides, the “thermal shift delta Tm” value in assay [13] came to 0.66 °C; in [14] it was 0.76 °C; in [15], 0.39 °C; in [16], 0.83 °C; in [17] it was 0.08 °C; in [18], 0.3 °C. In addition, the “thermal shift delta Tm” value in assay [19] is 4.62 °C; in assay [20] it was 0.21 °C.
`c1nc2c(NC3CCCCC3)nc(Nc3ccc(N4CCOCC4)cc3)nc2[nH]1` [Reversine]: the “thermal shift delta Tm” value in assay [1] was 5.03 °C; in [2], 0.7 °C; in [3] it was 0.47 °C; in assay [4], 0.43 °C; in [5] it was 2.02 °C; in assay [6], 2.54 °C. The “thermal shift delta Tm” value in assay [7] is 5.31 °C; in [8], -0.29 °C; in assay [9], 1.66 °C; in [10], 5.54 °C; in [11] it was 0.27 °C; in [12] it was 11.7 °C. For the same compound, the “thermal shift delta Tm” value in assay [13] is 1.27 °C; in assay [14], 1.53 °C; in assay [15] it was 3.68 °C; in assay [16], 7.39 °C; in assay [17] it was -0.13 °C; in [18], 4.69 °C. Further, the “thermal shift delta Tm” value is 7.96 °C in [19] and 0.48 °C in assay [20].
For `CNC(=O)c1ccc(-c2cnc3ncc(Cc4ccc5ncccc5c4)n3n2)cc1F`, the “thermal shift delta Tm” value in [1] is 0.07 °C; in assay [2] it was 0.51 °C; in assay [3], 0.48 °C; in assay [4], -0.08 °C; in assay [5] it was 0.29 °C; in [6], 0.73 °C. For the same compound, the “thermal shift delta Tm” value in [7] is -0.03 °C; in assay [8], 0.24 °C; in [9] it was -0.03 °C; in [10], 0.32 °C; in assay [11], 0.49 °C; in [12] it was -0.8 °C. Also, the “thermal shift delta Tm” value is 0.39 °C in assay [13]; 0.07 °C in [14]; 0.32 °C in assay [15]; -0.18 °C in assay [16]; 0.83 °C in assay [17]; 0.3 °C in assay [18]. The “thermal shift delta Tm” value is -0.02 °C in assay [19] and 0.26 °C in assay [20].
For `N#CC(=C(/N)Sc1ccccc1N)/C(C#N)=C(\N)Sc1ccccc1N`, the “thermal shift delta Tm” value in assay [1] was 1.35 °C; in [2], 1.84 °C; in [3], -0.2 °C; in [4], 0.46 °C; in [5], 0.53 °C; in assay [6] it was 0.18 °C. Further, the “thermal shift delta Tm” value in assay [7] is 1.48 °C; in assay [8] it was 0.24 °C; in [9], 0.39 °C; in assay [10] it was 2.41 °C; in assay [11], -0.44 °C; in [12] it was 2.17 °C. The “thermal shift delta Tm” value in assay [13] was 0.48 °C; in assay [14], 2.36 °C; in assay [15] it was 0.77 °C; in [16], 0.62 °C; in assay [17], 1.33 °C; in assay [18] it was 1.04 °C. Further, the “thermal shift delta Tm” value was 0.63 °C in [19] and 0.85 °C in [20].
As for `COCCOc1cnc2ccn([C@H](C)c3nnc4c(F)cc(-c5cnn(C)c5)cn34)c(=O)c2c1`, the “thermal shift delta Tm” value in [1] was 0.44 °C; in assay [2], 0.28 °C; in [3] it was 0.34 °C; in assay [4] it was -0.27 °C; in assay [5], 0.15 °C; in [6], 0.42 °C. Besides, the “thermal shift delta Tm” value in assay [7] was -0.26 °C; in assay [8] it was 0.28 °C; in assay [9], 0.32 °C; in [10], 0.4 °C; in assay [11] it was 0.7 °C; in [12], -0.01 °C. Moreover, the “thermal shift delta Tm” value is 0.32 °C in assay [13]; 0.22 °C in assay [14]; 0.31 °C in assay [15]; 0.36 °C in assay [16]; 0.15 °C in assay [17]; 0.71 °C in assay [18]. The “thermal shift delta Tm” value in assay [19] turned out to be 1.22 °C; in [20], 0.15 °C.
